In the supplement of paper PMC4022240:
± gives the standard deviation.

T1: HaloTag-ATRX ADD domain (163-292)
T1 chain: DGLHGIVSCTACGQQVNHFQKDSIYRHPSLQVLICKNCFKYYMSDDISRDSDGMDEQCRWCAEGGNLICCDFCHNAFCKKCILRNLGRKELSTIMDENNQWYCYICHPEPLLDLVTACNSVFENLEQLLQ


Target: T1, HaloTag-ATRX ADD domain (163-292)
Assay: peptide microarray binding signal (635 nm), min-max normalized on array (fraction of array maximum); higher = stronger binding
Conditions: peptide region: Unmod H1 variant; binder concentration: 50 nM
Procedure, shortened: (§1)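 Two probe formats were used for 1 h at 4°C: biotin-labelled HaloTag reader fusions (10 nM to 1 μM) with streptavidin-Alexa Fluor 647, and rabbit histone antibodies (1:10,000 to 1:2,000) with anti-rabbit Alexa 647. Both were applied to nitrocellulose arrays of histone 13-mer peptide–cellulose conjugates printed in triplicate with a Cy3 tracer and blocked overnight at 4°C. Signal was read at 635 nm and misprints at 532 nm on an Axon GenePix 4000B. Binding signal is expressed as the triplicate-spot mean intensity, min-max scaled for each library.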

Binder | peptide microarray binding signal
RLVTTGVLKQTKG [Unmod H1 variant R L V T T G V L K Q T K G] | 0.0191 ± 0.00044
AEKNRAGSSRQSI [Unmod H1 variant A E K N R A G S S R Q S I] | 0.0112 ± 0.00071
KKSTDHPKYSDMI [Unmod H1 variant K K S T D H P K Y S D M I] | 0.01 ± 7.3e-05
AKPKRAKASKKST [Unmod H1 variant A K P K R A K A S K K S T] | 0.0106 ± 0.0005

Same assay, conditions: peptide region: Unmod H1 variant; binder concentration: 500 nM

Binder | peptide microarray binding signal
RLVTTGVLKQTKG [Unmod H1 variant R L V T T G V L K Q T K G] | 0.035 ± 0.0031
AEKNRAGSSRQSI [Unmod H1 variant A E K N R A G S S R Q S I] | 0.0179 ± 0.0034
KKSTDHPKYSDMI [Unmod H1 variant K K S T D H P K Y S D M I] | 0.00895 ± 0.0005
AKPKRAKASKKST [Unmod H1 variant A K P K R A K A S K K S T] | 0.018 ± 0.00086

Target: HaloTag-ING2 PHD (mouse Ing2 200-280)
Assay: as above
Conditions: peptide region: Unmod H1 variant; binder concentration: 10 nM
Procedure, shortened: as §1

Binder | peptide microarray binding signal
RLVTTGVLKQTKG [Unmod H1 variant R L V T T G V L K Q T K G] | 0.0205 ± 0.0038
AEKNRAGSSRQSI [Unmod H1 variant A E K N R A G S S R Q S I] | 0.00495 ± 0.00025
KKSTDHPKYSDMI [Unmod H1 variant K K S T D H P K Y S D M I] | 0.00269 ± 3e-05
AKPKRAKASKKST [Unmod H1 variant A K P K R A K A S K K S T] | 0.00334 ± 4.8e-05

Same assay, conditions: peptide region: Unmod H1 variant; binder concentration: 100 nM

Binder | peptide microarray binding signal
RLVTTGVLKQTKG [Unmod H1 variant R L V T T G V L K Q T K G] | 0.0395 ± 0.0068
AEKNRAGSSRQSI [Unmod H1 variant A E K N R A G S S R Q S I] | 0.00943 ± 0.0026
KKSTDHPKYSDMI [Unmod H1 variant K K S T D H P K Y S D M I] | 0.00418 ± 0.00013
AKPKRAKASKKST [Unmod H1 variant A K P K R A K A S K K S T] | 0.00638 ± 0.0014

Target: anti-H3K4me3 antibody ab8580
Assay: as above
Conditions: peptide region: Unmod H1 variant; binder concentration: 1:2,000 dilution
Procedure, shortened: as §1

Binder | peptide microarray binding signal
RLVTTGVLKQTKG [Unmod H1 variant R L V T T G V L K Q T K G] | 0.00321 ± 0.00047
AEKNRAGSSRQSI [Unmod H1 variant A E K N R A G S S R Q S I] | 0.000453 ± 4.1e-05
KKSTDHPKYSDMI [Unmod H1 variant K K S T D H P K Y S D M I] | 0.000717 ± 7.3e-05
AKPKRAKASKKST [Unmod H1 variant A K P K R A K A S K K S T] | 0.000378 ± 1.4e-05

Same assay, conditions: peptide region: Unmod H1 variant; binder concentration: 1:10,000 dilution

Binder | peptide microarray binding signal
RLVTTGVLKQTKG [Unmod H1 variant R L V T T G V L K Q T K G] | 0.00348 ± 4.9e-05
AEKNRAGSSRQSI [Unmod H1 variant A E K N R A G S S R Q S I] | 0.000913 ± 1.6e-05
KKSTDHPKYSDMI [Unmod H1 variant K K S T D H P K Y S D M I] | 0.000856 ± 1.8e-05
AKPKRAKASKKST [Unmod H1 variant A K P K R A K A S K K S T] | 0.000913 ± 2.8e-05

Target: anti-H3K9me3 antibody ab8898
Assay: as above
Conditions: peptide region: Unmod H1 variant; binder concentration: 1:2,000 dilution
Procedure, shortened: as §1

Binder | peptide microarray binding signal
RLVTTGVLKQTKG [Unmod H1 variant R L V T T G V L K Q T K G] | 0.00151 ± 8.2e-05
AEKNRAGSSRQSI [Unmod H1 variant A E K N R A G S S R Q S I] | 0.000544 ± 1.5e-05
KKSTDHPKYSDMI [Unmod H1 variant K K S T D H P K Y S D M I] | 0.000196 ± 2.1e-06
AKPKRAKASKKST [Unmod H1 variant A K P K R A K A S K K S T] | 0.000347 ± 7e-06

Same assay, conditions: peptide region: Unmod H1 variant; binder concentration: 1:10,000 dilution

Binder | peptide microarray binding signal
RLVTTGVLKQTKG [Unmod H1 variant R L V T T G V L K Q T K G] | 0.001903 ± 1.8e-05
AEKNRAGSSRQSI [Unmod H1 variant A E K N R A G S S R Q S I] | 0.00219 ± 0.00045
KKSTDHPKYSDMI [Unmod H1 variant K K S T D H P K Y S D M I] | 0.00075 ± 7.9e-06
AKPKRAKASKKST [Unmod H1 variant A K P K R A K A S K K S T] | 0.000634

Target: T1, HaloTag-ATRX ADD domain (163-292)
Assay: as above
Conditions: peptide region: H4 53-65; peptide modifications: H4K59me2; binder concentration: 50 nM
Procedure, shortened: as §1

Binder | peptide microarray binding signal
ETRGVLKVFLENV [H4 53-65 E T R G V L Kme2 V F L E N V] | 0.00674 ± 0.0001

Same assay, conditions: peptide region: H4 53-65; peptide modifications: H4K59me2; binder concentration: 500 nM

Binder | peptide microarray binding signal
ETRGVLKVFLENV [H4 53-65 E T R G V L Kme2 V F L E N V] | 0.00752 ± 0.00054

Target: HaloTag-ING2 PHD (mouse Ing2 200-280)
Assay: as above
Conditions: peptide region: H4 53-65; peptide modifications: H4K59me2; binder concentration: 10 nM
Procedure, shortened: as §1

Binder | peptide microarray binding signal
ETRGVLKVFLENV [H4 53-65 E T R G V L Kme2 V F L E N V] | 0.0113 ± 0.00022

Same assay, conditions: peptide region: H4 53-65; peptide modifications: H4K59me2; binder concentration: 100 nM

Binder | peptide microarray binding signal
ETRGVLKVFLENV [H4 53-65 E T R G V L Kme2 V F L E N V] | 0.00758 ± 0.0001

Target: anti-H3K4me3 antibody ab8580
Assay: as above
Conditions: peptide region: H4 53-65; peptide modifications: H4K59me2; binder concentration: 1:2,000 dilution
Procedure, shortened: as §1

Binder | peptide microarray binding signal
ETRGVLKVFLENV [H4 53-65 E T R G V L Kme2 V F L E N V] | 0.00177 ± 0.00011

Same assay, conditions: peptide region: H4 53-65; peptide modifications: H4K59me2; binder concentration: 1:10,000 dilution

Binder | peptide microarray binding signal
ETRGVLKVFLENV [H4 53-65 E T R G V L Kme2 V F L E N V] | 0.00394 ± 0.0003

Target: anti-H3K9me3 antibody ab8898
Assay: as above
Conditions: peptide region: H4 53-65; peptide modifications: H4K59me2; binder concentration: 1:2,000 dilution
Procedure, shortened: as §1

Binder | peptide microarray binding signal
ETRGVLKVFLENV [H4 53-65 E T R G V L Kme2 V F L E N V] | 0.00122 ± 2.8e-05

Same assay, conditions: peptide region: H4 53-65; peptide modifications: H4K59me2; binder concentration: 1:10,000 dilution

Binder | peptide microarray binding signal
ETRGVLKVFLENV [H4 53-65 E T R G V L Kme2 V F L E N V] | 0.003113 ± 2.6e-05
